Laboratory results from PubChem BioAssay (NCATS).
Records with an inconclusive call do not appear. Activity calls are given as the source filed them. Calls follow the shape of the dose curve; as a rule, active = well fitted curve in the direction sought with a large enough effect; inconclusive = small, poorly fitted or top-dose-only effect, or another doubt; inactive = no such curve, though single readings can be large; an effect the other way counts as inactive or inconclusive.

Experiments:
[1] = Cell Viability - LYMP2-005 (AID 967); also: series mostly up to about 92 µM
Summary of the method: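 Steps: seed 2500 LYMP2-005 cells/well, incubate 5 h at 37 C, add compound, incubate 24 h at 37 C, add CellTiter-Glo, wait 30 min at RT, read luminescence. Concentration-response data fitted to Hill equation for AC50.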

[2] = Cell Viability - LYMP2-009 (AID 968); also: series mostly up to about 92 µM; nearly all actives have a fitted effect of over 55% in size
[3] = Cell Viability - LYMP2-011 (AID 969); also: nearly all actives have a fitted effect of over 60% in size
Summary of the method: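 2500 cells/well, 5 hr 37 C; compound added, 24 hr 37 C; CellTiter-Glo 30 min RT; luminescence. qHTS concentration-response, Hill-equation AC50. Tetraoctylammonium bromide positive control.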

[4] = Cell Viability - LYMP2-013 (AID 970); also: series mostly up to about 92 µM; nearly all actives have a fitted effect of over 55% in size
Summary of the method: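 qHTS; 2500 lymphoblastoid cells/well; 5 hr 37 C settle; cpd 24 hr 37 C; CellTiter-Glo, 30 min RT; luminescence. AC50 = Hill fit.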

[5] = Cell Viability - LYMP2-015 (AID 971); also: nearly all actives have a fitted effect of over 55% in size
Summary of the method: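 Luminescent ATP read-out (CellTiter-Glo) served as the viability measure after lymphoblastoid cells were exposed to compounds for 24 hours at 37 C. Concentration-response data were fitted with the Hill equation to give AC50.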

[6] = Cell Viability - LYMP2-017 (AID 972); also: series mostly up to about 92 µM; nearly all actives have a fitted effect of over 55% in size
Summary of the method: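 2500 cells/well, 5 h 37 C; cpd 24 h 37 C in complete medium; CellTiter-Glo, 30 min RT; luminescence (ATP). AC50 via Hill fit, qHTS.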

[7] = Cell Viability - LYMP2-019 (AID 973); also: nearly all actives have a fitted effect of over 55% in size
Summary of the method: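 Luminescent ATP read-out (CellTiter-Glo, 30 min room temperature) served as the viability measure after 24 hr treatment of lymphoblastoid cells at 37 C. Concentration-response data were fitted to the Hill equation for AC50.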

[8] = Cell Viability - LYMP2-021 (AID 974)
Summary of the method: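 Plate 2500 lymphoblastoid cells per well and incubate 5 hr at 37 C. Add compounds over a concentration range and incubate 24 hr at 37 C. Add CellTiter-Glo, wait 30 min at room temperature, read luminescence.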

[9] = Cell Viability - LYMP2-023 (AID 975)
Summary of the method: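 2500 cells/well, 5 hr 37 C; cpd 24 hr 37 C; CellTiter-Glo, 30 min RT; luminescence. qHTS conc-response, Hill fit -> AC50. Pos ctrl tetraoctylammonium bromide.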

[10] = Cell Viability - LYMP2-025 (AID 976); also: series mostly up to about 92 µM
Summary of the method: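 Seed 2500 LYMP2-025 cells/well; 5 hr at 37 C; add compound; 24 hr at 37 C; add CellTiter-Glo; 30 min RT; read luminescence. AC50 from Hill-modelled concentration-response.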

Measured: Potency

C=CCCCCCCC=C
inactive: all assays above

NC=O
inactive: all assays above

CC(CCl)OC(C)CCl (centres undefined)
inactive: all assays above

C/C=C1\CC2C=CC1C2 (centres undefined)
inactive: all assays above

CCC(C)O (centres undefined)
not listed: [9]
inactive: all other assays above

Cc1cccc(C)c1O
inactive: all assays above
